# Source: the supplement of paper PMC9262897, “Low-cost anti-mycobacterial drug discovery using engineered E. coli” (Nature Communications, 2022)
# Counter-ions that a name gives are not always drawn. ± gives the standard deviation of the averaged measurements.
# Tested on: E. coli TESEC Mtb DapB
# Test: growth (OD600 after 10 h); higher = more growth (less inhibition)
# Settings: arabinose induction (level): High; compound 0.1 mM; raw OD600 reference: median of DMSO wells […], cell-free background 0.041
# Procedure: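 TESEC E. coli strains in which the native enzyme is deleted and replaced by arabinose-inducible Mtb Asd, DapB, CysH or TrpD, each grown in its selective medium. Strains were screened against the Prestwick library at 0.1 mM and 1% DMSO in 384-well format at low and high arabinose induction. Growth is read as OD600 after 10 h in triplicate.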
row,SMILES,growth
1,Cc1ccc(C(=O)c2cc(O)c(O)c([N+](=O)[O-])c2)cc1 [Tolcapone],0.0526
2,CO[C@@H]1[C@@H](OC(N)=O)[C@@H](O)[C@H](Oc2ccc3c(O)c(NC(=O)c4ccc(O)c(CC=C(C)C)c4)c(=O)oc3c2C)OC1(C)C [Novobiocin sodium salt],0.05077 ± 0.0005
3,N=C(N)N1CCc2ccccc2C1 [Debrisoquin sulfate],0.209 ± 0.022
4,Nc1cc(C(Cl)=C(Cl)Cl)c(S(N)(=O)=O)cc1S(N)(=O)=O [Clorsulon],0.216 ± 0.014
5,CN1CCC(=C2c3ccccc3C=Cc3ccccc32)CC1 [Cyproheptadine hydrochloride],0.175 ± 0.015
6,CC=C(C)C(=O)OC1C(OC(C)=O)C2(CO)C(O)CC3(C)C(=CCC4C5(C)CCC(OC6OC(C(=O)O)C(OC7OC(CO)C(O)C(O)C7O)C(O)C6OC6OC(CO)C(O)C(O)C6O)C(C)(CO)C5CCC43C)C2CC1(C)C (stereo not drawn) [Beta-Escin],0.329 ± 0.018
7,CN(C/C=C/C#CC(C)(C)C)Cc1cccc2ccccc12 [Terbinafine],0.182 ± 0.047
8,CCc1nc(N)nc(N)c1-c1ccc(Cl)cc1 [Pyrimethamine],0.173 ± 0.016
9,CCN(CC)CCOC(=O)C(Cc1cccc2ccccc12)CC1CCCO1 (stereo not given) [Nafronyl oxalate],0.184 ± 0.019
10,CN(C)CCOc1ccc(/C(=C(/CCCl)c2ccccc2)c2ccccc2)cc1 [Toremifene],0.0495 ± 0.0014
11,CC(C)(Oc1ccc(CCNC(=O)c2ccc(Cl)cc2)cc1)C(=O)O [Bezafibrate],0.184 ± 0.012
12,Fc1ccc(C(c2ccc(F)cc2)N2CCN(C/C=C/c3ccccc3)CC2)cc1 [Flunarizine dihydrochloride],0.0896 ± 0.0018
13,CC(=O)[C@@]12O[C@](C)(c3ccccc3)O[C@@H]1C[C@H]1[C@@H]3CCC4=CC(=O)CC[C@]4(C)[C@H]3CC[C@@]12C [Algestone acetophenide],0.15 ± 0.015
14,CCC(=O)O[C@]1(C(=O)SCF)[C@H](C)C[C@H]2[C@@H]3C[C@H](F)C4=CC(=O)C=C[C@]4(C)[C@@]3(F)[C@@H](O)C[C@@]21C [Fluticasone propionate],0.199 ± 0.015
15,CC(C)(C)NC[C@H](O)COc1ccccc1C1CCCC1 [Penbutolol sulfate],0.184 ± 0.013
16,CN(C)CCn1nnnc1SCC1=C(C(=O)O)N2C(=O)[C@@H](NC(=O)Cc3csc(N)n3)[C@H]2SC1 [Cefotiam hydrochloride],0.218 ± 0.018
17,C#C[C@]1(OC(C)=O)CC[C@H]2[C@@H]3CCC4=C[C@@H](OC(C)=O)CC[C@@H]4[C@H]3CC[C@@]21C [Ethynodiol diacetate],0.161 ± 0.0063
18,COC(=O)[C@H]1[C@H]2C[C@@H]3c4[nH]c5cc(OC)ccc5c4CCN3C[C@H]2C[C@@H](OC(=O)c2cc(OC)c(OC)c(OC)c2)[C@@H]1OC [Reserpine],0.245 ± 0.0092
19,C#C[C@]1(OC(C)=O)CC[C@H]2[C@@H]3CCC4=CC(=NO)CC[C@@H]4[C@H]3CC[C@@]21CC (mixture of isomers) [Norgestimate],0.126 ± 0.0075
20,CC(C)Oc1ccc2c(=O)c(-c3ccccc3)coc2c1 [Ipriflavone],0.191 ± 0.018

# Same assay, conditions: arabinose induction (level): Low; compound 0.1 mM; raw OD600 reference: median of DMSO wells 0.227, cell-free background 0.041
row,SMILES,growth
1,Cc1ccc(C(=O)c2cc(O)c(O)c([N+](=O)[O-])c2)cc1 [Tolcapone],0.0557 ± 0.0019
2,CO[C@@H]1[C@@H](OC(N)=O)[C@@H](O)[C@H](Oc2ccc3c(O)c(NC(=O)c4ccc(O)c(CC=C(C)C)c4)c(=O)oc3c2C)OC1(C)C [Novobiocin sodium salt],0.0501 ± 0.00055
3,N=C(N)N1CCc2ccccc2C1 [Debrisoquin sulfate],0.22 ± 0.039
4,Nc1cc(C(Cl)=C(Cl)Cl)c(S(N)(=O)=O)cc1S(N)(=O)=O [Clorsulon],0.248 ± 0.016
5,CN1CCC(=C2c3ccccc3C=Cc3ccccc32)CC1 [Cyproheptadine hydrochloride],0.192 ± 0.011
6,CC=C(C)C(=O)OC1C(OC(C)=O)C2(CO)C(O)CC3(C)C(=CCC4C5(C)CCC(OC6OC(C(=O)O)C(OC7OC(CO)C(O)C(O)C7O)C(O)C6OC6OC(CO)C(O)C(O)C6O)C(C)(CO)C5CCC43C)C2CC1(C)C (stereo not drawn) [Beta-Escin],0.323 ± 0.0085
7,CN(C/C=C/C#CC(C)(C)C)Cc1cccc2ccccc12 [Terbinafine],0.218 ± 0.03
8,CCc1nc(N)nc(N)c1-c1ccc(Cl)cc1 [Pyrimethamine],0.191 ± 0.044
9,CCN(CC)CCOC(=O)C(Cc1cccc2ccccc12)CC1CCCO1 (stereo not given) [Nafronyl oxalate],0.174 ± 0.008
10,CN(C)CCOc1ccc(/C(=C(/CCCl)c2ccccc2)c2ccccc2)cc1 [Toremifene],0.0508 ± 0.001
11,CC(C)(Oc1ccc(CCNC(=O)c2ccc(Cl)cc2)cc1)C(=O)O [Bezafibrate],0.216 ± 0.013
12,Fc1ccc(C(c2ccc(F)cc2)N2CCN(C/C=C/c3ccccc3)CC2)cc1 [Flunarizine dihydrochloride],0.163 ± 0.065
13,CC(=O)[C@@]12O[C@](C)(c3ccccc3)O[C@@H]1C[C@H]1[C@@H]3CCC4=CC(=O)CC[C@]4(C)[C@H]3CC[C@@]12C [Algestone acetophenide],0.171 ± 0.0092
14,CCC(=O)O[C@]1(C(=O)SCF)[C@H](C)C[C@H]2[C@@H]3C[C@H](F)C4=CC(=O)C=C[C@]4(C)[C@@]3(F)[C@@H](O)C[C@@]21C [Fluticasone propionate],0.239 ± 0.04
15,CC(C)(C)NC[C@H](O)COc1ccccc1C1CCCC1 [Penbutolol sulfate],0.207 ± 0.015
16,CN(C)CCn1nnnc1SCC1=C(C(=O)O)N2C(=O)[C@@H](NC(=O)Cc3csc(N)n3)[C@H]2SC1 [Cefotiam hydrochloride],0.195 ± 0.019
17,C#C[C@]1(OC(C)=O)CC[C@H]2[C@@H]3CCC4=C[C@@H](OC(C)=O)CC[C@@H]4[C@H]3CC[C@@]21C [Ethynodiol diacetate],0.165 ± 0.011
18,COC(=O)[C@H]1[C@H]2C[C@@H]3c4[nH]c5cc(OC)ccc5c4CCN3C[C@H]2C[C@@H](OC(=O)c2cc(OC)c(OC)c(OC)c2)[C@@H]1OC [Reserpine],0.3 ± 0.038
19,C#C[C@]1(OC(C)=O)CC[C@H]2[C@@H]3CCC4=CC(=NO)CC[C@@H]4[C@H]3CC[C@@]21CC (mixture of isomers) [Norgestimate],0.0826 ± 0.025
20,CC(C)Oc1ccc2c(=O)c(-c3ccccc3)coc2c1 [Ipriflavone],0.211 ± 0.039
